Results on nine molecules are retold here after PubChem BioAssay (NCI).

Molecules are shown by their SMILES. Compounds without any hit were thinned out: in the full panel of roughly 83,000, 20% have a hit.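 Cell lines were cultured in 96-well plates, exposed to a single compound concentration, and assessed for percent growth 48 hours later.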 Unmarked numbers belong to inactive results. The source made the active and inactive calls. The calls were made as follows: active = growth percent below 10; inactive = the rest.

Holding throughout (experiment): NCI-60 one-dose screen, 48 h (100 = growth as untreated, 0 = no growth, -100 = all killed)
What all share (details): 10 µM unless noted

Experiment [1] has as its system SK-MEL-2 melanoma.
Experiment [2] has as its system SN12C renal.
Experiment [3] deals with UO-31 renal.
Experiment [4] has as its system TK-10 renal.
For experiment [5], the system named is ACHN renal.
The subject of experiment [6] is CAKI-1 renal.
In experiment [7] the test system is A498 renal.
Experiment [8] deals with MOLT-4 leukemia.
The test system of experiment [9] is SR leukemia.
The subject of experiment [10] is RPMI-8226 leukemia.
Experiment [11] has as its system OVCAR-8 ovarian.
In experiment [12] the test system is OVCAR-5 ovarian.
In experiment [13] the test system is OVCAR-4 ovarian.
For experiment [14], the system named is IGROV1 ovarian.
In experiment [15] the test system is OVCAR-3 ovarian.
Experiment [16] has as its system HS 578T breast.
Experiment [17] deals with NCI/ADR-RES ovarian.
In experiment [18] the test system is CCRF-CEM leukemia.
Experiment [19] relates to SK-OV-3 ovarian.

In the case of `C#CCN1C(=O)/C(=c2\sc3n(c2=O)C2C(NN=3)N(CC)C(=O)N2CC)c2ccccc21` (centres undefined), the growth in [1] was 45.1%; in experiment [2], 32.4%; in experiment [3], 40.1%; in experiment [4], 39.7%; in [5] it was 19.8%; in experiment [6] it was 23.5%. For the same molecule, the growth in [7] is -33.8% (active); in experiment [8], 20.9%; in experiment [9] it was 10.1%; in experiment [10] it was 18.6%; in experiment [11] it was 25.4%; in [12], 33.5%. For the same molecule, the growth in experiment [13] was 47.5%; in experiment [14], 27.6%; in experiment [15], -13.6% (active); in experiment [16], -5.36% (active); in experiment [17] it was -4.94% (active).

Regarding `COc1ccc(-c2nc(-c3ccccc3)c(-c3ccccc3)n2C2CC2)cc1OC1CCCCC1`, the growth in experiment [1] was 87.3%; in experiment [2] it was 73.3%; in experiment [3] it was 62.9%; in experiment [4] it was 92.3%; in experiment [5], 53.8%; in [6], 58.4%. The growth in experiment [7] was 63.7%; in experiment [18], 30.5%; in experiment [8], 32.7%; in [10] it was 48.7%; in experiment [11], 55.4%; in [12] it was 83%. Moreover, the growth in experiment [13] is 67.9%; in experiment [14], 63.1%; in [15], 58.4%; in [16], 73.8%; in [17] it was 55.3%.

On to `COc1cc(Cn2c(-c3nonc3N)nc3ccccc32)ccc1C`, for which the growth in [1] was 20.5%; in experiment [2], 36%; in [3] it was 48.3%; in experiment [4], 54%; in experiment [5], 41.2%; in experiment [6], 46%. For the same molecule, the growth in [7] is 6.72% (active); in [18], 16.2%; in [8] it was 21.2%; in experiment [11], 31.6%; in experiment [12], 34%; in experiment [13], 62.6%. Further, the growth in experiment [19] was 29.9%; in [14], 47.6%; in experiment [15], -34.7% (active); in experiment [16], 22.5%; in experiment [17], 21.2%.

In the case of `Clc1cccc(Cl)c1Cn1c(-c2cncs2)nc2ccccc21`, the growth in [1] was 73.3%; in experiment [2], 81.6%; in experiment [3] it was 68.3%; in [4] it was 85.1%; in experiment [5], 86.8%; in [6], 66.5%. Also, the growth is 125% in experiment [7]; 85% in experiment [18]; 62.9% in [8]; 56.7% in [10]; 87% in [11]; 94% in experiment [12]. In addition, the growth in [13] was 82.1%; in experiment [19], 96.3%; in experiment [14] it was 82.6%; in experiment [15], 90.5%; in experiment [16] it was 97%; in [17] it was 73%.

For `COc1cc(NCCN=C(N)NC(N)=NC(C)C)c2ncccc2c1`, the growth in experiment [1] is -14.2% (active); in [2], 74.8%; in experiment [3], 81.7%; in [4] it was 110%; in experiment [5] it was 94.1%; in experiment [6], 95.3%. The growth in experiment [7] was 91.2%; in experiment [8], 67.5%; in experiment [9], 74.8%; in experiment [10] it was 73.3%; in [11], 87%; in experiment [12], 80.2%. Moreover, the growth is -40.1% (active) in experiment [13]; 92.3% in experiment [19]; -4.12% (active) in [14]; 6.45% (active) in [15]; 99.4% in experiment [17].

With `c1cc(-c2ccc3c(c2)OCO3)n2nccc2n1`, the growth in experiment [1] was 108%; in [2] it was 108%; in experiment [3] it was 90.9%; in experiment [4] it was 104%; in experiment [5], 98.2%; in experiment [6], 94.4%. Further, the growth in [7] was 81.5%; in experiment [18], 100%; in [8], 97.1%; in experiment [10], 97.1%; in experiment [11] it was 98.6%; in [12], 94.2%. The growth in experiment [19] is 106%; in experiment [14], 102%; in [15], 103%; in [16], 105%; in [17] it was 107%.

Take `CCCCCC(=O)OCc1ccccc1`: the growth in [1] is 92.7%; in [2], 98.1%; in [3], 82.7%; in [4], 99.7%; in experiment [5], 98.1%; in experiment [6], 96.5%. The growth in experiment [7] is 114%; in [8], 86.3%; in experiment [9], 85.4%; in [10], 102%; in experiment [11] it was 102%; in experiment [12], 105%. The growth in experiment [13] was 110%; in experiment [19], 93.7%; in experiment [14] it was 96.7%; in experiment [15], 102%; in experiment [17], 100%.

With `COc1cc(/C=C2\C=C(c3ccc(F)cc3)N(Cc3ccccc3)C2=O)cc(OC)c1OC`, the growth was 93.1% in experiment [1]; 65.7% in [2]; 45.9% in experiment [3]; 90.3% in [4]; 73.1% in experiment [5]; 63.3% in experiment [6]. Also, the growth in [7] was 57.4%; in [18], 62%; in [8] it was 25.9%; in experiment [10], 50.7%; in [11], 48.8%; in experiment [13], 51%. The growth in experiment [19] was 99.3%; in [14] it was 84.4%; in experiment [15] it was 70.3%; in [16], 87.1%; in experiment [17], 62.1%.

With `C[C@]12CC[C@@H]3c4cc(O)c(O)cc4CC[C@H]3[C@@H]1CC[C@@H]2O`, the growth was -16.8% (active) in experiment [1]; 50.7% in experiment [2]; 41.4% in experiment [3]; 87.5% in experiment [4]; 42.9% in [5]; 33.3% in [6]. In addition, the growth in experiment [7] is 100%; in [8], 29.1%; in [9], 9.22% (active); in experiment [10], 30.9%; in experiment [11] it was 51.6%; in experiment [12], 98%. Also, the growth is 49.7% in experiment [13]; 29.5% in experiment [19]; 60.2% in experiment [14]; 11.5% in [15]; 28.5% in [17].
